From PubChem BioAssay (NCATS)
Several values for one entry are separate records, joined by “and”; a condition that tells them apart may be missing. Equal values may be shown once. Records with an inconclusive call do not appear. A call without a number means that no potency is given here. Activity calls are given as the source filed them. Unless noted, the call rests on the fitted dose curve; in most records, active means well fitted curve in the direction sought with a large enough effect; inconclusive means small, poorly fitted or top-dose-only effect, or another doubt; inactive means no such curve, though single readings can be large; an effect the other way counts as inactive or inconclusive.

Tests used:
[1] = target: Voltage-gated inwardly rectifying potassium channel KCNH2 (Homo sapiens) (UniProt Q12809); test: qHTS Assay for Small Molecule Inhibitors of the Human hERG Channel Activity (AID 588834);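 further: lower thallium flux fluorescence means stronger hERG block; nearly all actives have a fitted effect of over 50% in size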; further: potency means the concentration at half of the fitted maximal effect
Procedure, shortened: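 U2OS cells transduced with hERG via BacMam (MOI ~100), plated 2000/well, loaded with FluxOR thallium dye, compound ~10 min, then stimulation buffer; fluorescence decrease read kinetically; AC50 from Hill fits.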

[2] = target: Retinoic acid receptor RXR-alpha (Homo sapiens) (UniProt P19793); test: qHTS assay for small molecule agonists of retinoid X receptor alpha signaling (AID 588544; calls by dose curve)
[3] = target: Thyroid hormone receptor beta (Homo sapiens) (UniProt P10828); test: qHTS assay for small molecule antagonists of thyroid hormone receptor beta signaling (AID 588547; active means well fitted inhibition curve with a large enough effect in the signal ratio, with a control signal flat, not every such curve was filed as active; the % refers to the signal ratio; further: potency means the concentration at half of the fitted maximal effect;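 on activity change % (negative = inhibition): cells stimulated with 0.4 nM T3 agonist during compound exposure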); conditions: TR-UAS-bla HEK293, beta-lactamase ratio, antagonist mode, 18 h
Procedure, shortened: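 TR-UAS-bla GripTite HEK293 cells in 2% charcoal/dextran FBS medium were preincubated 4 h at 37 C, given compound (0.59 nM to 92 uM) plus 0.4 nM T3 (final) for 18 h, then CCF4 for 2 h at RT; Hill fit gave IC50.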

[4] = target: Luciferin 4-monooxygenase (Photinus pyralis) (UniProt P08659); test: Biochemical firefly luciferase enzyme assay for NPC (AID 624030);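 further: purified P. pyralis luciferase at 10 nM with luciferin and ATP substrate; nearly all actives have a fitted effect of over 70% in size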
Procedure, shortened: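 Counter-screen for direct inhibition of the luciferase enzyme by approved-drug library compounds, run at 10 nM enzyme in 50 mM Tris acetate (final). Luminescence was read within 5 min of enzyme-buffer addition and normalized to PTC124 versus DMSO (0%).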

[5] = S16 Schwann cell viability assay (CellTiter-Glo assay) (AID 624031); further: nearly all actives have a fitted effect of over 70% in size; further: potency means the concentration at half of the fitted maximal effect
Procedure, shortened: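 CellTiter-Glo ATP luminescence counter-screen in untransfected S16 rat Schwann cells, 24h compound exposure at 37 degree Celsius after overnight seeding (500-750 cells/well); response scaled between cell-free wells and DMSO (0% activity), curves classed by r2 and magnitude.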

[6] = S16 Schwann cell PMP22 intronic element firefly luciferase assay (AID 624032); further: nearly all actives have a fitted effect of over 30% in size; further: potency means the concentration at half of the fitted maximal effect
Procedure, shortened: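 Rat S16 Schwann cells stably carrying a PMP22 intronic element-driven Fluc reporter were seeded overnight, then exposed to compounds for 24 h at 37 °C. Luminescence was normalized to PTC124 (positive control) and DMSO (0% activity).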

[7] = qHTS assay for small molecule antagonists of retinoid X receptor alpha signaling (AID 588546; active means well fitted inhibition curve with a large enough effect in the signal ratio, with a control signal flat, not every such curve was filed as active; the % refers to the signal ratio; further: potency means the concentration at half of the fitted maximal effect;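 on max response: cells stimulated with 9-cis-retinoic acid as agonist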); conditions: HEK293T RXRa-UAS-bla, beta-lactamase ratio, antagonist mode; measured here: W530 green channel, cytotoxicity proxy
Procedure, shortened: (§1)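 Beta-lactamase reporter inhibition, read as CCF4 fluorescence ratio (ex 405, em 460/530 nm) after 2 h at RT. HEK293T UAS-bla cells, 2500/well, were stimulated with 9-cis-RA at 500 or 100 nM final alongside test compound for 18 h at 37 C.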

[8] = target: Retinoic acid receptor RXR-alpha (Homo sapiens) (UniProt P19793); test: as above; conditions: HEK293T RXRa-UAS-bla, beta-lactamase ratio, antagonist mode
Procedure, shortened: as §1

[9] = S16 Schwann cell PMP22 intronic element beta-lactamase assay (AID 624044; calls by dose curve; further: nearly all actives have a fitted effect of over 15% in size; further: potency means the concentration at half of the fitted maximal effect); conditions: S16 rat Schwann cells, PMP22 element beta-lactamase FRET, 24 h; ratio activity, negative = inhibition: at 38.3 µM (top of the series)
Procedure, shortened: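 Rat S16 Schwann cells with beta-Lac driven by a PMP22 intronic element, compound-treated 24 h at 37 °C. LiveBLAzer FRET B/G read: 460 nm normalized to potassium clavulanate vs DMSO; 535 nm FRET as viability; concentration-effect curves classified.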

Chain of Thyroid hormone receptor beta (Homo sapiens) (P10828 whole entry, looked up): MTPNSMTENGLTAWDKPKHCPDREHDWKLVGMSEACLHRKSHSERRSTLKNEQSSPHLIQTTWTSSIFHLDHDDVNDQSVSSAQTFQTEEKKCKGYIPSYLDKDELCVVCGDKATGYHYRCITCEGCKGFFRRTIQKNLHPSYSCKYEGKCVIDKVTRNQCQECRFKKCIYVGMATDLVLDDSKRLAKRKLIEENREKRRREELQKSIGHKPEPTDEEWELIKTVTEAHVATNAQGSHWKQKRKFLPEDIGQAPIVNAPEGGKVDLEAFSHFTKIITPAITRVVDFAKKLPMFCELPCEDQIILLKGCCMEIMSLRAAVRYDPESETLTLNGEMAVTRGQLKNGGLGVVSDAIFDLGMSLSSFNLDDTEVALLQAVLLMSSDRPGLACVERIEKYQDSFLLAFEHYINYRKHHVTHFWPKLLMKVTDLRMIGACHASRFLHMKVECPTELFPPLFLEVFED
Chain of Retinoic acid receptor RXR-alpha (Homo sapiens) (P19793 whole entry, looked up): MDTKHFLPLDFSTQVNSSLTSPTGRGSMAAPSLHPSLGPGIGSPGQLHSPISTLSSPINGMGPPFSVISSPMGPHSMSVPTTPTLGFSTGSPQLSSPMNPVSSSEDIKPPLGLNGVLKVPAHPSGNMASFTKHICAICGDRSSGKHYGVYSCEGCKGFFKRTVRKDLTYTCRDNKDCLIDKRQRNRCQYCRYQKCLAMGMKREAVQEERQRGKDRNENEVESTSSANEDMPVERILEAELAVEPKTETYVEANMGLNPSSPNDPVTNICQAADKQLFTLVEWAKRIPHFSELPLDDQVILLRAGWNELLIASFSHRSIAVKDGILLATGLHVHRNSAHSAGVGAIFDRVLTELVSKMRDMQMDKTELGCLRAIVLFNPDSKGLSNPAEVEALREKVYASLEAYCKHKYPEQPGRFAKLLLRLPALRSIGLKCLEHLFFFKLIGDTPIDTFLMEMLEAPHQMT
Chain of Luciferin 4-monooxygenase (Photinus pyralis) (P08659 whole entry, looked up): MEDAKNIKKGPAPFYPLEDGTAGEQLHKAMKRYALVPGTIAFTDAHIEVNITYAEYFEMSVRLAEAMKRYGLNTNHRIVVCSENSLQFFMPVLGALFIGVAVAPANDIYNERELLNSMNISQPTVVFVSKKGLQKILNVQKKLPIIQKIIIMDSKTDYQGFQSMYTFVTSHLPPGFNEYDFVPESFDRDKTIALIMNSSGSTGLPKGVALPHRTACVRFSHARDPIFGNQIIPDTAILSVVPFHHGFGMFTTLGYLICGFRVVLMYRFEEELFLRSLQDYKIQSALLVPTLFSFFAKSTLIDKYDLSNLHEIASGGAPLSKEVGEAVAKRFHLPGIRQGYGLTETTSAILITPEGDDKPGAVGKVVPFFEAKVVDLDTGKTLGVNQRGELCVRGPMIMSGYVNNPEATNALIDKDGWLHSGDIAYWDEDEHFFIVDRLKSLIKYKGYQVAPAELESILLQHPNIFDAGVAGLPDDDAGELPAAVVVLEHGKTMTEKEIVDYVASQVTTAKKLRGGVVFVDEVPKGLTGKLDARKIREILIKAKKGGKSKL
Chain of Voltage-gated inwardly rectifying potassium channel KCNH2 (Homo sapiens) (Q12809 whole entry, looked up): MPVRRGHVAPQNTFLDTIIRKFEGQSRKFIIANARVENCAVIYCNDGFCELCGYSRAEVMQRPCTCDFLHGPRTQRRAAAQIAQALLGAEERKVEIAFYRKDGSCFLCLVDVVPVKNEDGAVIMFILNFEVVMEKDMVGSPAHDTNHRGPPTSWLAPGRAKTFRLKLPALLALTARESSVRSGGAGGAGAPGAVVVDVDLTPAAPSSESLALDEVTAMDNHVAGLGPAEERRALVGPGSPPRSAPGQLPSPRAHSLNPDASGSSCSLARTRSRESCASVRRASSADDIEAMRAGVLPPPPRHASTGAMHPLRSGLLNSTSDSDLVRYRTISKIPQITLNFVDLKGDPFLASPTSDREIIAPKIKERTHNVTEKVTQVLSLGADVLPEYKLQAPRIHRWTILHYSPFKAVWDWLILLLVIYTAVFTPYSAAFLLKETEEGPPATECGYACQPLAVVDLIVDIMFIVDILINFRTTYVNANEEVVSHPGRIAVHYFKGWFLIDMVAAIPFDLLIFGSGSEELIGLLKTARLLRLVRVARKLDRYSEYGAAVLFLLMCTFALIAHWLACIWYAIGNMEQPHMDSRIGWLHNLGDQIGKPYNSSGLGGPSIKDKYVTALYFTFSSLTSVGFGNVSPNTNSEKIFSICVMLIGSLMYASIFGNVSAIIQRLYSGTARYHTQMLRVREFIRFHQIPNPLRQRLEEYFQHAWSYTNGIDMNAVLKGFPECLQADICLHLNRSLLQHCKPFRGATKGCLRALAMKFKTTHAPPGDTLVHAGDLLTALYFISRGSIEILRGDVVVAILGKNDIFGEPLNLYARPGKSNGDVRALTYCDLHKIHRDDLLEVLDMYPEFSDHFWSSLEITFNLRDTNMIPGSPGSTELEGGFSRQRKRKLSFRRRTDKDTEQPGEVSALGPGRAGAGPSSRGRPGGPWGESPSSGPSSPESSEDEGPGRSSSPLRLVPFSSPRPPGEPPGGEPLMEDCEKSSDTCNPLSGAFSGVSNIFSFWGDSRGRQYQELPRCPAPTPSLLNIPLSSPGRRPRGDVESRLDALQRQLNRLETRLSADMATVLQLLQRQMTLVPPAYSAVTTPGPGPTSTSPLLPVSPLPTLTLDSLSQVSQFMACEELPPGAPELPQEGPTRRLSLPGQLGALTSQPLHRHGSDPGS

N[C@@H](CCC(=O)N[C@@H](CS)C(=O)NCC(=O)O)C(=O)O
Potency [1]: inactive

O=C(O)CCCCC(=O)O
outcome [2]: inactive | activity change % (negative = inhibition) [3]: 0.209% (inactive) | Potency [1]: inactive | Potency [4]: inactive | Potency [5]: inactive | Potency [6]: inactive

CC(C)(Oc1ccc(Cl)cc1)C(=O)O
outcome [2]: inactive | max response [7]: -15.3% | max response [8]: 2.91% (inactive) | Potency [1]: inactive | Potency [4]: inactive | Potency [5]: inactive | Potency [6]: inactive | Potency [9]: inactive

CC(O)C(=O)O (stereo unspecified)
outcome [2]: inactive | max response [7]: 7.59% | max response [8]: 2.3% (inactive) | activity change % (negative = inhibition) [3]: -8.09% (inactive) | Potency [1]: inactive | Potency [4]: inactive | Potency [5]: inactive | Potency [6]: inactive | Potency [9]: inactive

COc1cccc2c1C(=O)c1c(O)c3c(c(O)c1C2=O)C[C@@](O)(C(=O)CO)C[C@@H]3O[C@H]1C[C@H](N)[C@H](O)[C@H](C)O1
max response [7]: -19.8% | Potency [8]: 2 µM (active) | Potency [3]: 5.62 µM (active) and 4.47 µM (active) | Potency [1]: inactive

C#C[C@]1(O)CC[C@H]2[C@@H]3CCC4=CC(=O)CC[C@@H]4[C@H]3CC[C@@]21C
Potency [1]: inactive

Cc1cc(=O)n(-c2ccccc2)n1C
outcome [2]: inactive | max response [7]: -18.2% | max response [8]: 0.0131% (inactive) | activity change % (negative = inhibition) [3]: 5.56% (inactive) | Potency [1]: inactive | Potency [5]: inactive | Potency [6]: inactive

CN(C)C(=S)SC(=S)N(C)C
outcome [2]: inactive | max response [7]: 5.78% | max response [8]: -27.1% (inactive) | activity change % (negative = inhibition) [3]: 10.8% (inactive) | Potency [1]: inactive

C[C@]12CCC(=O)C=C1[C@@H]1C[C@@H]1[C@H]1[C@@H]3[C@@H]4C[C@@H]4[C@@]4(CCC(=O)O4)[C@@]3(C)CC[C@@H]12
Potency [1]: inactive

CC(=O)O[C@]1(C(C)=O)CC[C@H]2[C@@H]3C[C@H](C)C4=CC(=O)CC[C@]4(C)[C@H]3CC[C@@]21C
Potency [1]: inactive

COc1cccc2c1C(=O)c1c(O)c3c(c(O)c1C2=O)C[C@@](O)(C(C)=O)C[C@@H]3O[C@H]1C[C@H](N)[C@H](O)[C@H](C)O1
max response [7]: -11.9% | Potency [8]: 5.62 µM (active) | Potency [3]: 5.01 µM (active) | Potency [1]: inactive | Potency [5]: inactive | Potency [6]: inactive | Potency [9]: 0.126 µM (active)

C[C@@H]1C[C@H]2[C@@H]3CCC4=CC(=O)C=C[C@]4(C)[C@@]3(F)[C@@H](O)C[C@]2(C)[C@H]1C(=O)CO
Potency [1]: inactive | Potency [4]: inactive | Potency [5]: inactive | Potency [6]: inactive

C=C(CC)C(=O)c1ccc(OCC(=O)O)c(Cl)c1Cl
Potency [1]: inactive | Potency [4]: inactive | Potency [5]: inactive

CCN(CC)CCNC(=O)COc1ccc(Cl)cc1
Potency [1]: 14.1 µM (active) | Potency [4]: inactive | Potency [5]: inactive

NCCC(O)(P(=O)(O)O)P(=O)(O)O
Potency [1]: inactive | Potency [4]: inactive | Potency [5]: inactive | Potency [6]: inactive

CCCCOc1cc(C(=O)NCCN(CC)CC)c2ccccc2n1
Potency [1]: 4.47 µM (active) | Potency [4]: inactive | Potency [5]: inactive | Potency [6]: inactive

CCN(CC)C(=O)/C(C#N)=C/c1cc(O)c(O)c([N+](=O)[O-])c1
Potency [1]: inactive | Potency [4]: inactive | Potency [5]: inactive | Potency [6]: inactive

CN=C(NC#N)Nc1ccc(C2=NNC(=O)CC2C)cc1 (stereo unspecified)
Potency [1]: inactive | Potency [4]: inactive | Potency [5]: inactive | Potency [6]: inactive

C[C@H](O)C(=O)Nc1c(I)c(C(=O)NC(CO)CO)c(I)c(C(=O)NC(CO)CO)c1I
Potency [1]: inactive | Potency [4]: inactive | Potency [5]: inactive | Potency [6]: inactive

CCN(CC)C(=O)N1CCN(C)CC1
Potency [1]: inactive | Potency [4]: inactive | Potency [5]: inactive | Potency [6]: inactive

CC(=O)N(O)CCCCCNC(=O)CCC(=O)N(O)CCCCCNC(=O)CCC(=O)N(O)CCCCCN
Potency [1]: inactive | Potency [4]: inactive | Potency [5]: inactive

OCc1ccccc1O
Potency [1]: inactive | Potency [4]: inactive | Potency [5]: inactive | Potency [6]: inactive

CCC(C(=O)OCCN(CC)CC)c1ccccc1 (stereo unspecified)
Potency [1]: inactive | Potency [4]: inactive | Potency [5]: inactive

CN1C(CCl)Nc2cc(Cl)c(S(N)(=O)=O)cc2S1(=O)=O (stereo unspecified)
Potency [1]: inactive | Potency [4]: inactive | Potency [5]: inactive | Potency [6]: 0.161 µM (active)

CCCCN1CCCC1C(=O)Nc1c(C)cc(C)cc1C (stereo unspecified)
Potency [1]: inactive | Potency [4]: inactive | Potency [5]: inactive | Potency [6]: inactive

CC(=O)OCC(=O)NCCCOc1cccc(CN2CCCCC2)c1
Potency [1]: inactive | Potency [4]: inactive | Potency [5]: inactive

COc1ccc(CN2CCN(C(c3ccc(F)cc3)c3ccc(F)cc3)CC2)c(OC)c1OC
Potency [1]: 1.12 µM (active) | Potency [4]: inactive | Potency [5]: 28.7 µM (active)

c1ccc(CNCCNCc2ccccc2)cc1
Potency [1]: inactive | Potency [4]: inactive | Potency [5]: inactive | Potency [6]: inactive

C#C[C@]1(OC(C)=O)CC[C@H]2[C@@H]3CCC4=C[C@@H](OC(C)=O)CC[C@@H]4[C@H]3CC[C@@]21C
Potency [1]: inactive | Potency [4]: inactive | Potency [5]: inactive

O=C1c2ccccc2C(=O)C1c1ccccc1
Potency [1]: inactive | Potency [4]: inactive | Potency [5]: inactive | Potency [6]: inactive

CCn1cc(C(=O)O)c(=O)c2cnc(N3CCCC3)nc21
Potency [1]: inactive | Potency [4]: inactive | Potency [5]: inactive | Potency [6]: inactive

O=C(CCCN1CCC(O)(c2ccc(Br)cc2)CC1)c1ccc(F)cc1
Potency [1]: 0.126 µM (active) | Potency [4]: inactive | Potency [5]: inactive | Potency [6]: inactive

O=C(COc1ccc(Cl)cc1)N1CCN(Cc2ccc3c(c2)OCO3)CC1
Potency [1]: 15.8 µM (active) | Potency [4]: inactive | Potency [5]: inactive | Potency [6]: inactive

COc1cc(C(=S)N2CCOCC2)cc(OC)c1OC
Potency [1]: inactive | Potency [4]: inactive | Potency [5]: inactive | Potency [6]: inactive
